Records with an inconclusive call do not appear. Active and inactive are the calls of the source. Unless noted, the call rests on the fitted dose curve; in most records, active means well fitted curve in the direction sought with a large enough effect; inconclusive means small, poorly fitted or top-dose-only effect, or another doubt; inactive means no such curve, though single readings can be large; an effect the other way counts as inactive or inconclusive.
Key:
[1] = biological target: Lysosomal acid glucosylceramidase (Homo sapiens) (UniProt P04062); test: Glucocerebrosidase-p2 (AID 348; in the data active means potency below about 10 µM; further: potency means the concentration at half of the fitted maximal effect); settings: purified GBA, blue fluorogenic substrate, 40 min
Sequence of Lysosomal acid glucosylceramidase (Homo sapiens) (P04062 whole entry, looked up): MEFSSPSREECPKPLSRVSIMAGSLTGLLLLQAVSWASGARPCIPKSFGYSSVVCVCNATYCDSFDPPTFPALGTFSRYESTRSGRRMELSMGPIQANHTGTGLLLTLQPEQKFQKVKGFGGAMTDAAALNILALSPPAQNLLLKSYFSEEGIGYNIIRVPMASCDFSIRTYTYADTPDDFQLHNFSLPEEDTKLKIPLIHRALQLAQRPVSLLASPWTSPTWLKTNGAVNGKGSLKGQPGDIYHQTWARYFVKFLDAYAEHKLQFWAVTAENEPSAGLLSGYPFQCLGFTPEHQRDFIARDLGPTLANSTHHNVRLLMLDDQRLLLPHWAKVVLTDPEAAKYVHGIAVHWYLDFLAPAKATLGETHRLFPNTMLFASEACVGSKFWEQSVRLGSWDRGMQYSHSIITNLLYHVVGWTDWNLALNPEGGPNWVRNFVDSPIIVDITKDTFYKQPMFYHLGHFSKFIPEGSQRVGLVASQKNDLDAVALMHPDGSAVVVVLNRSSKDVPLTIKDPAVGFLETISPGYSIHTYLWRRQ
How it was run: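 Compounds titrated from 0.6 nM upwards against 0.2 nM enzyme in pH 5.9 citric acid/KH2PO4, taurocholate, tween-20; blue fluorogenic substrate 80 uM, 40 min room temperature, stopped and read Ex 365/Em 440 for AC50.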

[2] = NFAT Signaling Pathway (AID 444; active means well fitted curve in either direction with a large enough effect, not every such curve was filed as active;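 further: carbachol stimulus at about its EC50 of 1 µM final; on the % scale 0 is the no-effect control and ±100 the full control effect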); settings: Jurkat NFAT-bla M1, carbachol, beta-lactamase ratio, 5 h; at 7.69 µM (top of the series) unless noted
How it was run: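 Jurkat cells with NFAT-driven β-lactamase reporter and co-expressed M1 receptor, stimulated with carbachol (final 1 uM, ~EC50), compound titration, 5 h at 37 °C. CCF4 loaded 1 h at RT; 460/530 nm ratio gave %activity and AC50.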

[3] = Stat Signaling Pathway (AID 446; active means well fitted curve in either direction with a large enough effect, not every such curve was filed as active;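 further: ME-180 cervical cancer cells given 40 pM IL-6 alongside compound; SIE-controlled beta-lactamase reporter measured as 460/530 nm FRET emission ratio; on the % scale 0 is the no-effect control and ±100 the full control effect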); settings: ME-180 SIE beta-lactamase reporter, IL-6 stimulated, 5 h; at 7.69 µM (top of the series) unless noted
How it was run: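 ME-180 SIE-bla cells; overnight plating; cpd + IL-6 40 pM, 5 h, 37 C; LiveBLAzer 2.5 h RT; 460/530 nm emission ratio. Normalized to 300 pM IL-6 and 125 nM JAK inhibitor controls.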

[4] = biological target: Mitogen-activated protein kinase 10 (Mus musculus) (UniProt Q61831); test: JNK3 AlphaScreen Assay (AID 530; active means well fitted curve in either direction with a large enough effect, not every such curve was filed as active;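 further: kinase came from lysate of stimulated human HepG2 cells; signal reports phosphorylation of biotinylated GST-cJun 1-79 at Ser73 with 10 µM ATP; on the % scale 0 is the no-effect control and ±100 the full control effect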); settings: JNK3 lysate, c-Jun phosphorylation; series mostly up to 57.1 µM
How it was run: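 qHTS format: compounds tested as titrations against IL-1beta/TNF-alpha-activated HepG2 lysate JNK3 with biotin-GST-cJun substrate and 10 uM ATP at room temperature. Loss of anti-phospho-cJun AlphaScreen signal indicates inhibition.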

[5] = biological target: 3',5'-cyclic-AMP phosphodiesterase 4B (Homo sapiens) (UniProt Q07343); test: qHTS Assay for Inhibitors of PDE-IV (AID 607; active means well fitted activation curve with a large enough effect in the main read-out, with a control signal flat, not every such curve was filed as active; further: % of control where 0% means no effect); settings: HEK293 ACTOne CNG channel cells, membrane potential fluorescence; series mostly up to 22.9 µM
Sequence of 3',5'-cyclic-AMP phosphodiesterase 4B (Homo sapiens) (Q07343 whole entry, looked up): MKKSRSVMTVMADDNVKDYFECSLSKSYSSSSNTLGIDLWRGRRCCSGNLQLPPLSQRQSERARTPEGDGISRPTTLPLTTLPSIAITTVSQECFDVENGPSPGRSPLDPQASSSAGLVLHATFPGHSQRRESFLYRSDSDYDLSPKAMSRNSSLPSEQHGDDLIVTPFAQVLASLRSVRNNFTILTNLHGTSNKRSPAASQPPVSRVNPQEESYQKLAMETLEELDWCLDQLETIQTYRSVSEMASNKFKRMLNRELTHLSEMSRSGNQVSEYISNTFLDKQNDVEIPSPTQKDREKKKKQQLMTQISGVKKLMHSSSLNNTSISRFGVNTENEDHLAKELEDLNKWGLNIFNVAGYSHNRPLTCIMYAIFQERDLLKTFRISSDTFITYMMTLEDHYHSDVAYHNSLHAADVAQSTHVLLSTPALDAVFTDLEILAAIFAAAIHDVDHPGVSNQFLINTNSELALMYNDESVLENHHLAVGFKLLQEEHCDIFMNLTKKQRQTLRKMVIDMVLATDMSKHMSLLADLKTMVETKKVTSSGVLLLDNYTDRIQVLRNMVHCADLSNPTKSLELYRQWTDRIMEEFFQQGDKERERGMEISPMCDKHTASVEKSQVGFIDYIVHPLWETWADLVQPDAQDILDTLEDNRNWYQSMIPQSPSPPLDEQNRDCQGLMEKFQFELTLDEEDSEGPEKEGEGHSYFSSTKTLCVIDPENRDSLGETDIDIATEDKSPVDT
How it was run: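 ACTOne HEK293 cells carry a modified cAMP-gated CNG channel and express endogenous PDE4; plated 1000 cells/well, compounds up to 22.9 uM final. Membrane-potential dye fluorescence (ex 535/em 590) was read; parental cells received 10 uM forskolin + 100 uM RO 20-1724.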

[6] = biological target: ATP-dependent 6-phosphofructokinase (Trypanosoma brucei brucei) (UniProt O15648); test: qHTS Assay to Find Inhibitors of T. brucei phosphofructokinase: hit validation (AID 492961); further: on the % scale 0 is the no-effect control and ±100 the full control effect; settings: T. brucei PFK, ADP-Glo luminescence; series mostly up to 51.4 µM
Sequence of ATP-dependent 6-phosphofructokinase (Trypanosoma brucei brucei) (O15648 whole entry, looked up): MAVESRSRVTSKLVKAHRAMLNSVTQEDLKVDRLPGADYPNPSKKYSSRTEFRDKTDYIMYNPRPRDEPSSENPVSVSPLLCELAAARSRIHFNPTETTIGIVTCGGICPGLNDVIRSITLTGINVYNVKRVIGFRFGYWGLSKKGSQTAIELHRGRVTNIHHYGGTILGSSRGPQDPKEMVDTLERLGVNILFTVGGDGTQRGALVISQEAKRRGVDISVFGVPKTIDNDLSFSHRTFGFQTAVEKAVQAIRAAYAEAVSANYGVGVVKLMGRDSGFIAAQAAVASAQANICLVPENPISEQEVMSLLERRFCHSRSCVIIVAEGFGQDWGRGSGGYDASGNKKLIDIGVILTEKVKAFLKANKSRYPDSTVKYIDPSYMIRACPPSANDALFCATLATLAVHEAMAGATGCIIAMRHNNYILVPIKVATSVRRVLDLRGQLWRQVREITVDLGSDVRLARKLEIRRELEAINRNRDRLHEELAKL
How it was run: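 Luminescence from ADP-Glo reports ADP generated as T. brucei PFK (1.25 nM) phosphorylates 0.5 mM fructose-6-phosphate using 0.1 mM ATP. Reactions ran 45 min at room temperature, pH 8.0.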

[7] = biological target: Ubiquitin carboxyl-terminal hydrolase 1 (Homo sapiens) (UniProt O94782); test: Inhibitors of USP1/UAF1: Pilot qHTS (AID 504865); settings: purified USP1/UAF1, Ub-rhodamine cleavage fluorescence; series mostly up to 114 µM;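 further: rhodamine fluorescence freed from ubiquitin-rhodamine substrate followed over time; top concentration of the series differs between compounds; on the % scale 0 is the no-effect control and ±100 the full control effect; nearly all actives have a fitted effect of over 35% in size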
Sequence of Ubiquitin carboxyl-terminal hydrolase 1 (Homo sapiens) (O94782 whole entry, looked up): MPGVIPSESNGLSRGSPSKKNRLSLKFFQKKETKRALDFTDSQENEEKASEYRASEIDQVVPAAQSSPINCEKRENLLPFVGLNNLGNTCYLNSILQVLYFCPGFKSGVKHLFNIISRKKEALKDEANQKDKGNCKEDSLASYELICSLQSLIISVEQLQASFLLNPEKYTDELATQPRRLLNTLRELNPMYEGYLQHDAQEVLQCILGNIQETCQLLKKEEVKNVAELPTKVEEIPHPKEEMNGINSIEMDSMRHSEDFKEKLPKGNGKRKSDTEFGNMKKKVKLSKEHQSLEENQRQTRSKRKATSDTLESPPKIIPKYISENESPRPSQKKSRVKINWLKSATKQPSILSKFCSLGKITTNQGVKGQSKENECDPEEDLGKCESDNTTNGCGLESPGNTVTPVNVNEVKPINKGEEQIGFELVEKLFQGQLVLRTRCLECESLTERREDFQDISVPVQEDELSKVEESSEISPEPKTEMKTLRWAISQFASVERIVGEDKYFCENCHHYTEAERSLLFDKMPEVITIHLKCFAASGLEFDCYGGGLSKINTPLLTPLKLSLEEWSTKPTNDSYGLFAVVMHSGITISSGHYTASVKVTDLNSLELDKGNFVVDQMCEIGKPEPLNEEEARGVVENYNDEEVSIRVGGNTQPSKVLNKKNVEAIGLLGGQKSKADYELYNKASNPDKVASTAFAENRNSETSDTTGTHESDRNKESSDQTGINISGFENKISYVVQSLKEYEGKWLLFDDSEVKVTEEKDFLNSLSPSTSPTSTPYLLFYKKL
How it was run: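 1nM USP1/UAF1 + cpd, 15 min RT; start w/ Ub-Rho 150nM final; kinetic FL 480/540 nm, 6 reads q60 s. Buffer 50mM HEPES pH 7.8, 0.5mM EDTA, 1mM TCEP, 0.01% Tween-20, 0.1 mg/ml BSA.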

[8] = biological target: Luciferin 4-monooxygenase (Photinus pyralis) (UniProt P08659); test: Biochemical firefly luciferase enzyme assay for NPC (AID 624030);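 further: purified P. pyralis luciferase at 10 nM with luciferin and ATP substrate; 0% = DMSO and -100% = full luciferase inhibition by PTC124 control; nearly all actives have a fitted effect of over 70% in size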; settings: purified P. pyralis luciferase, luminescence, 5 min; series mostly up to 58.6 µM
Sequence of Luciferin 4-monooxygenase (Photinus pyralis) (P08659 whole entry, looked up): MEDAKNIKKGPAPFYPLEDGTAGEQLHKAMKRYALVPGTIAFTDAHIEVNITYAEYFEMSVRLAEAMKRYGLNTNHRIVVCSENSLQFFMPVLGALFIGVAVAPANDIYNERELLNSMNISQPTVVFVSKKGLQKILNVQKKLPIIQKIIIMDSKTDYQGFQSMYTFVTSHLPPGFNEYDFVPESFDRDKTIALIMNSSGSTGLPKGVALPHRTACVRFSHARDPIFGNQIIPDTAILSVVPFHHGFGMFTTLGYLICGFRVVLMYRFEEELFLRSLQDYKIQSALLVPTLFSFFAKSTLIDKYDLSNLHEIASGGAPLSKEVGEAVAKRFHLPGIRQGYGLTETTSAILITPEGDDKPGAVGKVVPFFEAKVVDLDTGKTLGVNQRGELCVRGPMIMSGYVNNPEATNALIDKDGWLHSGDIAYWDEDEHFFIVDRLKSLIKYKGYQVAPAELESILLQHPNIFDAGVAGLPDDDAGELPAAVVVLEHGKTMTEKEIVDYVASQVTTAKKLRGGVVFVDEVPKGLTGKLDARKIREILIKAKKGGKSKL
How it was run: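 Purified P. pyralis luciferase at 10 nM in 50 mM Tris Acetate (final), luminescence read within 5 minutes of enzyme addition to compounds. Activity normalised to PTC124 versus DMSO; concentration-response curves classed by r2, magnitude and activity.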

[9] = S16 Schwann cell viability assay (CellTiter-Glo assay) (AID 624031); settings: S16 rat Schwann cells viability, 24 h; series mostly up to 57.5 µM;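 further: native untransfected S16 rat Schwann cells; cellular ATP luminescence as a viability measure; plate controls were DMSO-treated cells for no effect and cell-free wells for full effect; nearly all actives have a fitted effect of over 70% in size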
How it was run: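 Concentration-effect curves come from CellTiter-Glo luminescence of S16 rat Schwann cells after 24 h compound exposure. Each reading was normalized to DMSO wells (0%) and wells without cells, and curves were ranked by r2 and response magnitude.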

[10] = S16 Schwann cell PMP22 intronic element beta-lactamase assay (AID 624044; calls by dose curve;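 further: 0% = DMSO and -100% = potassium clavulanate positive control; nearly all actives have a fitted effect of over 15% in size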); settings: S16 rat Schwann cells, PMP22 element beta-lactamase FRET, 24 h; series mostly up to 38.3 µM
How it was run: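 Rat S16 Schwann cells with beta-Lac driven by a PMP22 intronic element, compound-treated 24 h at 37 °C. LiveBLAzer FRET B/G read: 460 nm normalized to potassium clavulanate vs DMSO; 535 nm FRET as viability; concentration-effect curves classified.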

[11] = system: 3D7; test: qHTS profiling for inhibitors of Plasmodium falciparum proliferation (AID 504749);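 further: 0% = DMSO vehicle and full inhibition = artemisinin control; nearly all actives have a fitted effect of over 60% in size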; settings: P. falciparum in erythrocytes, SYBR Green DNA, 72 h; series mostly up to 28.7 µM
How it was run: (§1)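 Readout was DNA-dye fluorescence from lysed cultures, ex 485/em 535 nm. Parasitized red cells had grown 72 h with compound; data scaled between 0.29 uM artemisinin and DMSO wells and corrected using vehicle-only plates.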

[12] = system: 7G8; test: as above; settings: P. falciparum in erythrocytes, SYBR Green DNA, 72 h; series mostly up to 28.7 µM
How it was run: as §1

[13] = system: AA1029; test: as above; settings: P. falciparum in erythrocytes, SYBR Green DNA, 72 h; series mostly up to 28.7 µM
How it was run: as §1

[14] = system: AS120; test: as above; settings: P. falciparum in erythrocytes, SYBR Green DNA, 72 h; series mostly up to 28.7 µM
How it was run: as §1

[15] = system: ATS189; test: as above; settings: P. falciparum in erythrocytes, SYBR Green DNA, 72 h; series mostly up to 28.7 µM
How it was run: as §1

[16] = system: ATS95; test: as above; settings: P. falciparum in erythrocytes, SYBR Green DNA, 72 h; series mostly up to 28.7 µM
How it was run: as §1

[17] = system: C2A; test: as above; settings: P. falciparum in erythrocytes, SYBR Green DNA, 72 h; series mostly up to 28.7 µM
How it was run: as §1

[18] = system: CP185; test: as above; settings: P. falciparum in erythrocytes, SYBR Green DNA, 72 h; series mostly up to 28.7 µM
How it was run: as §1

[19] = system: CP191; test: as above; settings: P. falciparum in erythrocytes, SYBR Green DNA, 72 h; series mostly up to 28.7 µM
How it was run: as §1

[20] = system: CP192; test: as above; settings: P. falciparum in erythrocytes, SYBR Green DNA, 72 h; series mostly up to 28.7 µM
How it was run: as §1

[21] = system: CP201; test: as above; settings: P. falciparum in erythrocytes, SYBR Green DNA, 72 h; series mostly up to 28.7 µM
How it was run: as §1

[22] = system: CP203; test: as above; settings: P. falciparum in erythrocytes, SYBR Green DNA, 72 h; series mostly up to 28.7 µM
How it was run: as §1

[23] = system: CP211; test: as above; settings: P. falciparum in erythrocytes, SYBR Green DNA, 72 h; series mostly up to 28.7 µM
How it was run: as §1

[24] = system: CP215; test: as above; settings: P. falciparum in erythrocytes, SYBR Green DNA, 72 h; series mostly up to 28.7 µM
How it was run: as §1

[25] = system: CP217; test: as above; settings: P. falciparum in erythrocytes, SYBR Green DNA, 72 h; series mostly up to 28.7 µM
How it was run: as §1

[26] = system: CP237; test: as above; settings: P. falciparum in erythrocytes, SYBR Green DNA, 72 h; series mostly up to 28.7 µM
How it was run: as §1

[27] = system: CP238; test: as above; settings: P. falciparum in erythrocytes, SYBR Green DNA, 72 h; series mostly up to 28.7 µM
How it was run: as §1

[28] = system: CP247; test: as above; settings: P. falciparum in erythrocytes, SYBR Green DNA, 72 h; series mostly up to 28.7 µM
How it was run: as §1

[29] = system: CP250; test: as above; settings: P. falciparum in erythrocytes, SYBR Green DNA, 72 h; series mostly up to 28.7 µM
How it was run: as §1

[30] = system: CP252; test: as above; settings: P. falciparum in erythrocytes, SYBR Green DNA, 72 h; series mostly up to 28.7 µM
How it was run: as §1

[31] = system: CP256; test: as above; settings: P. falciparum in erythrocytes, SYBR Green DNA, 72 h; series mostly up to 28.7 µM
How it was run: as §1

[32] = system: CP260; test: as above; settings: P. falciparum in erythrocytes, SYBR Green DNA, 72 h; series mostly up to 28.7 µM
How it was run: as §1

C[C@@H]1O[C@@H](O[C@H]2C[C@@H](O)[C@@]3(CO)[C@H]4[C@H](O)C[C@]5(C)[C@@H](C6=CC(=O)OC6)CC[C@]5(O)[C@H]4CC[C@@]3(O)C2)[C@@H](O)[C@H](O)[C@H]1O
active: activity change, negative = inhibition [2] -104%
inactive: Potency [1] > 11.4 µM | activity, negative = inhibition [3] -4.36% | activity change, negative = inhibition [4] -1.14% [at 11.4 µM] | outcome [5] | outcome [6] | Potency [7] | outcome [8] | outcome [9] | outcome [10] | Potency [11] | Potency [12] | Potency [13] | Potency [14] | Potency [15] | Potency [16] | Potency [17] | Potency [18] | Potency [19] | Potency [20] | Potency [21] | Potency [22] | Potency [23] | Potency [24] | Potency [25] | Potency [26] | Potency [27] | Potency [28] | Potency [29] | Potency [30] | Potency [31] | Potency [32]

— PubChem BioAssay (NCATS)
